Results reported in PubChem BioAssay (NCI).
“And” between values parts separate entries of the source, which are not always exact repeats. Equal values may be shown once. This is part of a sample that, as a whole, favours compounds with a hit. Of some 83,000 tested, about 20% had one in any assay.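 Each cell line was grown in a 96-well plate and treated with one concentration of compound for 48 hours. Values below 10 were considered active.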

Legend:
Experiment in all cases: NCI-60 one-dose screen, 48 h (100 = growth as untreated, 0 = no growth, -100 = all killed)
Details in all cases: 10 µM unless noted
TK-10 renal = tested on: TK-10 renal
SK-MEL-2 melanoma = tested on: SK-MEL-2 melanoma
SN12C renal = tested on: SN12C renal
UO-31 renal = tested on: UO-31 renal
ACHN renal = tested on: ACHN renal
CAKI-1 renal = tested on: CAKI-1 renal
A498 renal = tested on: A498 renal
MOLT-4 leukemia = tested on: MOLT-4 leukemia
SR leukemia = tested on: SR leukemia
RPMI-8226 leukemia = tested on: RPMI-8226 leukemia
OVCAR-4 ovarian = tested on: OVCAR-4 ovarian
SK-OV-3 ovarian = tested on: SK-OV-3 ovarian
IGROV1 ovarian = tested on: IGROV1 ovarian
OVCAR-3 ovarian = tested on: OVCAR-3 ovarian
HS 578T breast = tested on: HS 578T breast
NCI/ADR-RES ovarian = tested on: NCI/ADR-RES ovarian
CCRF-CEM leukemia = tested on: CCRF-CEM leukemia
OVCAR-8 ovarian = tested on: OVCAR-8 ovarian
OVCAR-5 ovarian = tested on: OVCAR-5 ovarian

Measured: growth

CCCCCCSC[C@H](OC(C)=O)[C@@H](OC(C)=O)[C@@H](OC(C)=O)[C@@H](COC(C)=O)OC(C)=O
inactive: TK-10 renal 95.1% [100 µM] and 101% [100 µM]

CCOC(=O)c1cc(C)nc2c1c(=O)n(-c1ccccc1)c(=O)n2CCCCN1CCN(c2ncccn2)CC1
inactive: TK-10 renal 116% [100 µM] and 111% [100 µM]

Nc1ccccc1SC1CC(=O)N(c2cccc3ccccc23)C1=O (configuration not stated)
inactive: SK-MEL-2 melanoma 92.6% | SN12C renal 98.3% | UO-31 renal 68.6% | TK-10 renal 113% | ACHN renal 97.5% | CAKI-1 renal 79.7% | A498 renal 88.8% | MOLT-4 leukemia 83.5% | SR leukemia 88% | RPMI-8226 leukemia 86.3% | OVCAR-4 ovarian 93.6% | SK-OV-3 ovarian 88.6% | IGROV1 ovarian 99.1% | OVCAR-3 ovarian 101% | HS 578T breast 97.9% | NCI/ADR-RES ovarian 96.1%

Cc1c(Cl)cccc1NCN1C(=O)c2ccccc2C1=O
inactive: SK-MEL-2 melanoma 103% | SN12C renal 112% | UO-31 renal 82.8% | TK-10 renal 114% | ACHN renal 105% | CAKI-1 renal 94.4% | A498 renal 101% | CCRF-CEM leukemia 105% | MOLT-4 leukemia 116% | RPMI-8226 leukemia 105% | OVCAR-8 ovarian 99.8% | OVCAR-5 ovarian 107% | SK-OV-3 ovarian 106% | IGROV1 ovarian 116% | OVCAR-3 ovarian 114% | HS 578T breast 118% | NCI/ADR-RES ovarian 110%

CC1(C)C2CCC1(CS(=O)(=O)O)C(=O)C2 (configuration not stated)
inactive: OVCAR-4 ovarian 95.1% | HS 578T breast 112%
